Measurements published in PubChem BioAssay AID540326 (Broad Institute, 2011).
This is one part of the list. Values without a mark were called inactive. Active and inactive are the calls of the source.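 The calls were made as follows: active = quenching, a falling signal, with AC50 below a set limit tied to the top valid dose (actives reach about 32 µM in these data); inconclusive = no clear call, values can overlap the other calls; inactive = rising signal, and the rest.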

Assay: compounds quenching DiI signal without cells – biochemical, cherry-pick samples, plate reader fluorescence, artefact control for SR-BI HDL uptake inhibitor project, dose response (AID 540326)
Conditions: cell-free DiI-HDL fluorescence quenching, 30 min; series mostly up to 35 µM; activity change, negative = quenching: at the top concentration

| Structure (SMILES) | AC50 | activity change, negative = quenching [%] |
| --- | --- | --- |
| O=C(Nc1ccc(-c2csc(Nc3cccc(C(F)(F)F)c3)n2)cc1)c1cccc(C(F)(F)F)c1 | 435 nM (active) | – |
| Cc1cccc(N2CCN(C(=O)CN(C)S(=O)(=O)c3ccc4c(c3)CCC(=O)N4)CC2)c1C | – | -1.63 |
| O=c1cc(N2CCCCC2)c(-c2ccccc2)nn1Cc1cccc(F)c1 | – | 0.392 |
| CCCOC1CCCN(C(=O)c2cc(COc3cncc(Cl)c3)on2)C1 (stereo unspecified) | – | -2.62 |
| COC(=O)C1=CN(c2ccc(F)c(F)c2)C=C(C(=O)OC)C1c1ccc([N+](=O)[O-])cc1 | – | -8.39 |
| COc1cccc(N(CC(=O)NC2CCCC2)C(=O)Cn2nnc(-c3ccc(C)cc3)n2)c1 | – | -2.78 |
| C=CCCC(=O)Nc1nc(C)c(-c2csc(Nc3ccc(Cl)cc3)n2)s1 | 2190 nM (active) | – |
| CCCOC(=O)c1[nH]c2c(c1C)C(=O)CC(c1cc(OC)c(OC)c(OC)c1)C2 (stereo unspecified) | – | -1 |
| CCOc1ccc(OCCSc2nc3ccccc3n2CC(=O)O)cc1 | – | -2.93 |
| CCCC(=O)Nc1ccc(Cl)c(NC(=O)c2ccc(Br)o2)c1 | – | -0.557 |
| CCOc1ccc(NC(=O)CN2CCN(CC(=O)Nc3ccc(OC)cc3)CC2)cc1 | – | -4.99 |
| O=C(Nc1cccc(NC(=O)N2CCN(c3ccccc3)CC2)c1)N1CCN(c2ccccc2)CC1 | – | -11 |
| O=C(NC1CC2CCCC(C1)N2C(=O)N1CCCCC1)C1CCCCC1 (stereo unspecified) | – | -1.48 |
| CCCC(=O)N1c2ccc(-c3csc(N)n3)cc2CC1C (stereo unspecified) | – | -13 |
| CCOC(=O)c1[nH]c2c(c1-c1ccccc1)C(=O)CC(c1ccc(Cl)cc1)C2 (stereo unspecified) | – | -0.468 |
| CC(C)OCCCNC(=O)c1ccc(C2SCC(=O)N2Cc2ccco2)cc1 (stereo unspecified) | – | 3.09 |
